Assay results taken from PubChem BioAssay (NCATS).
Results filed as inconclusive are left out. Calls of active or inactive are those of the source. Unless noted, calls come from the whole dose curve; as a rule, active = well fitted curve in the direction sought with a large enough effect; inconclusive = small, poorly fitted or top-dose-only effect, or another doubt; inactive = no such curve, though single readings can be large; an effect the other way counts as inactive or inconclusive.

Assays:
[1] = molecular target: ATP-dependent 6-phosphofructokinase (Trypanosoma brucei brucei) (UniProt O15648); test: qHTS Assay to Find Inhibitors of T. brucei phosphofructokinase: hit validation (AID 492961);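 note: luminescence reports ADP formed as PFK phosphorylates fructose-6-phosphate with ATP; % is set by controls: 0 for no effect and ±100 for the full control effect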
Procedure, shortened: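 In this biochemical qHTS validation, titrated compounds were tested against 1.25 nM PFK with 0.1 mM ATP and 0.5 mM F6P. Percent activity came from controls lacking or containing enzyme.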

[2] = molecular target: Ubiquitin carboxyl-terminal hydrolase 1 (Homo sapiens) (UniProt O94782); test: Inhibitors of USP1/UAF1: Pilot qHTS (AID 504865);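 note: rhodamine fluorescence freed from ubiquitin-rhodamine substrate followed over time; top concentration of the series differs between compounds; % is set by controls: 0 for no effect and ±100 for the full control effect; nearly all actives have a fitted effect of over 35% in size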
Procedure, shortened: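 Deubiquitinase activity followed as kinetic rhodamine fluorescence release from 150 nM Ub-Rho. 1 nM USP1/UAF1 with compound, after 15 min room-temperature preincubation, in HEPES pH 7.8 buffer containing TCEP, EDTA, BSA and Tween-20.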

[3] = molecular target: Luciferin 4-monooxygenase (Photinus pyralis) (UniProt P08659); test: Biochemical firefly luciferase enzyme assay for NPC (AID 624030);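 note: purified P. pyralis luciferase at 10 nM with luciferin and ATP substrate; 0% = DMSO and -100% = full luciferase inhibition by PTC124 control; nearly all actives have a fitted effect of over 70% in size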
Procedure, shortened: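 Direct inhibition of firefly luciferase enzyme (10 nM final, 50 mM Tris Acetate) assessed by luminescence within 5 minutes. Percent activity scaled between DMSO and PTC124 positive control, with concentration-effect curves classified by fit quality and response.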

[4] = S16 Schwann cell viability assay (CellTiter-Glo assay) (AID 624031);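 note: cellular ATP luminescence as a viability measure; plate controls were DMSO-treated cells for no effect and cell-free wells for full effect; nearly all actives have a fitted effect of over 70% in size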
Procedure, shortened: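 Native S16 Schwann cells (rat), serum-containing medium, overnight attachment then 24 h drug exposure at 37 °C/5% CO2. CellTiter-Glo ATP signal; normalized to cell-free and vehicle wells.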

[5] = S16 Schwann cell PMP22 intronic element firefly luciferase assay (AID 624032);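 note: plate controls were DMSO for no effect and PTC124 positive control mean for full effect; nearly all actives have a fitted effect of over 30% in size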
Procedure, shortened: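 Luciferase reporter of PMP22 intronic-element expression in stably transfected S16 rat Schwann cells, read by ONE-Glo luminescence after 24 h compound exposure at 37 C. Activity scaled between DMSO (0%) and positive-control PTC124; concentration-effect curves quality-classified.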

[6] = S16 Schwann cell PMP22 intronic element beta-lactamase assay (AID 624044; calls by dose curve;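 note: 0% = DMSO and -100% = potassium clavulanate positive control; nearly all actives have a fitted effect of over 15% in size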)
Procedure, shortened: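 Rat S16 Schwann cells with beta-Lac driven by a PMP22 intronic element, compound-treated 24 h at 37 °C. LiveBLAzer FRET B/G read: 460 nm normalized to potassium clavulanate vs DMSO; 535 nm FRET as viability; concentration-effect curves classified.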

[7] = molecular target: Rap guanine nucleotide exchange factor 3 (Homo sapiens) (UniProt O95398); test: Confirmatory qHTS for antagonist of cAMP-regulated guanine nucleotide exchange factor 3 (EPAC1) (AID 1645880); conditions: EPAC1 Rap1B-BODIPY-GDP exchange, fluorescence; activity, negative = inhibition: at 115 µM (top of the series);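 note: plate controls were DMSO only for no effect and full effect of the ATA control for full effect; nearly all actives have a fitted effect of over 55% in size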
Procedure, shortened: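 Nucleotide exchange uses 100 nM EPAC1, 250 nM RAP1B-BODIPY-GDP and 50 uM GDP, with compounds in a concentration-titration series. After 5 min at room temperature, fluorescence (480 nm ex/540 nm em) is read every 5 min for 30 min. Data are normalized to control ATA and DMSO.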

[8] = molecular target: Rap guanine nucleotide exchange factor 3 (Homo sapiens) (UniProt O95398); test: Confirmatory qHTS for agonist of cAMP-regulated guanine nucleotide exchange factor 3 (EPAC1) (AID 1645881);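 note: EPAC1 catalysed release of BODIPY-GDP from Rap1B seen as fluorescence loss; 100% = effect of cAMP agonist control; nearly all actives have a fitted effect of over 75% in size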
[9] = molecular target: Rap guanine nucleotide exchange factor 3 (Homo sapiens) (UniProt O95398); test: Counterscreen qHTS for antagonist of cAMP-regulated guanine nucleotide exchange factor 3 (EPAC1) (AID 1645888);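 note: fluorescence loss as bound BODIPY-GDP is released from Rap1B; % of control where 0% means no effect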
Procedure, shortened: (§1)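 Rap1B-BODIPY-GDP 250 nM + GDP 50 uM; cpds 7-pt, final 9.74 nM–152 uM (activator mode) or from 7.32 nM upwards (inhibitor mode); RT; FI 480/540 nm at 5 and 30 min, then ± cAMP, reread.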

[10] = molecular target: Rap guanine nucleotide exchange factor 3 (Homo sapiens) (UniProt O95398); test: Counterscreen qHTS for agonist of cAMP-regulated guanine nucleotide exchange factor 3 (EPAC1) (AID 1645889); note: % of control where 0% means no effect; nearly all actives have a fitted effect of over 40% in size
Procedure, shortened: as §1

[11] = qHTS profiling for inhibitors of Plasmodium falciparum proliferation (AID 504749); note: nearly all actives have a fitted effect of over 60% in size; note: potency is the fitted concentration of half-maximal effect;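 for activity, negative = inhibition: 0% = DMSO vehicle and full inhibition = artemisinin control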; conditions: P. falciparum in erythrocytes, SYBR Green DNA, 72 h; parasite line A
Procedure, shortened: (§2)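 Three-day growth assay of blood-stage parasites in erythrocytes (0.3% parasitemia, 2.5% hematocrit) at 37 C, 5% CO2, quantified by SYBR Green DNA staining after overnight detergent lysis.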

[12] = system: 7G8; test: as above; conditions: P. falciparum in erythrocytes, SYBR Green DNA, 72 h; series mostly up to 28.7 µM
Procedure, shortened: as §2

[13] = system: AA1029; test: as above; conditions: P. falciparum in erythrocytes, SYBR Green DNA, 72 h; series mostly up to 28.7 µM
Procedure, shortened: as §2

[14] = system: AS120; test: as above; conditions: P. falciparum in erythrocytes, SYBR Green DNA, 72 h; series mostly up to 28.7 µM
Procedure, shortened: as §2

[15] = system: ATS189; test: as above; conditions: P. falciparum in erythrocytes, SYBR Green DNA, 72 h; series mostly up to 28.7 µM
Procedure, shortened: as §2

[16] = system: ATS95; test: as above; conditions: P. falciparum in erythrocytes, SYBR Green DNA, 72 h; series mostly up to 28.7 µM
Procedure, shortened: as §2

[17] = system: C2A; test: as above; conditions: P. falciparum in erythrocytes, SYBR Green DNA, 72 h; series mostly up to 28.7 µM
Procedure, shortened: as §2

[18] = system: CP185; test: as above; conditions: P. falciparum in erythrocytes, SYBR Green DNA, 72 h; series mostly up to 28.7 µM
Procedure, shortened: as §2

[19] = system: CP191; test: as above; conditions: P. falciparum in erythrocytes, SYBR Green DNA, 72 h; series mostly up to 28.7 µM
Procedure, shortened: as §2

[20] = system: CP192; test: as above; conditions: P. falciparum in erythrocytes, SYBR Green DNA, 72 h; series mostly up to 28.7 µM
Procedure, shortened: as §2

[21] = system: CP194; test: as above; conditions: P. falciparum in erythrocytes, SYBR Green DNA, 72 h; series mostly up to 28.7 µM
Procedure, shortened: as §2

[22] = system: CP203; test: as above; conditions: P. falciparum in erythrocytes, SYBR Green DNA, 72 h; series mostly up to 28.7 µM
Procedure, shortened: as §2

[23] = system: CP217; test: as above; conditions: P. falciparum in erythrocytes, SYBR Green DNA, 72 h; series mostly up to 28.7 µM
Procedure, shortened: as §2

[24] = system: CP237; test: as above; conditions: P. falciparum in erythrocytes, SYBR Green DNA, 72 h; series mostly up to 28.7 µM
Procedure, shortened: as §2

[25] = system: CP238; test: as above; conditions: P. falciparum in erythrocytes, SYBR Green DNA, 72 h; series mostly up to 28.7 µM
Procedure, shortened: as §2

[26] = system: CP247; test: as above; conditions: P. falciparum in erythrocytes, SYBR Green DNA, 72 h; series mostly up to 28.7 µM
Procedure, shortened: as §2

[27] = system: CP252; test: as above; conditions: P. falciparum in erythrocytes, SYBR Green DNA, 72 h; series mostly up to 28.7 µM
Procedure, shortened: as §2

[28] = system: CP256; test: as above; conditions: P. falciparum in erythrocytes, SYBR Green DNA, 72 h; series mostly up to 28.7 µM
Procedure, shortened: as §2

[29] = system: CP260; test: as above; conditions: P. falciparum in erythrocytes, SYBR Green DNA, 72 h; series mostly up to 28.7 µM
Procedure, shortened: as §2

[30] = system: CP262; test: as above; conditions: P. falciparum in erythrocytes, SYBR Green DNA, 72 h; series mostly up to 28.7 µM
Procedure, shortened: as §2

[31] = system: CP265; test: as above; conditions: P. falciparum in erythrocytes, SYBR Green DNA, 72 h; series mostly up to 28.7 µM
Procedure, shortened: as §2

[32] = system: CP269; test: as above; conditions: P. falciparum in erythrocytes, SYBR Green DNA, 72 h; series mostly up to 28.7 µM
Procedure, shortened: as §2

[33] = system: CP286; test: as above; conditions: P. falciparum in erythrocytes, SYBR Green DNA, 72 h; series mostly up to 28.7 µM
Procedure, shortened: as §2

[34] = system: CP297; test: as above; conditions: P. falciparum in erythrocytes, SYBR Green DNA, 72 h; series mostly up to 28.7 µM
Procedure, shortened: as §2

[35] = system: CP335; test: as above; conditions: P. falciparum in erythrocytes, SYBR Green DNA, 72 h; series mostly up to 28.7 µM
Procedure, shortened: as §2

[36] = system: DFO2036; test: as above; conditions: P. falciparum in erythrocytes, SYBR Green DNA, 72 h; series mostly up to 28.7 µM
Procedure, shortened: as §2

[37] = system: DIV14; test: as above; conditions: P. falciparum in erythrocytes, SYBR Green DNA, 72 h; series mostly up to 28.7 µM
Procedure, shortened: as §2

[38] = system: DIV17; test: as above; conditions: P. falciparum in erythrocytes, SYBR Green DNA, 72 h; series mostly up to 28.7 µM
Procedure, shortened: as §2

[39] = system: Dd2; test: as above; conditions: P. falciparum in erythrocytes, SYBR Green DNA, 72 h; series mostly up to 28.7 µM
Procedure, shortened: as §2

[40] = system: ECU; test: as above; conditions: P. falciparum in erythrocytes, SYBR Green DNA, 72 h; series mostly up to 28.7 µM
Procedure, shortened: as §2

[41] = system: FAB9; test: as above; conditions: P. falciparum in erythrocytes, SYBR Green DNA, 72 h; series mostly up to 28.7 µM
Procedure, shortened: as §2

[42] = system: GB4; test: as above; conditions: P. falciparum in erythrocytes, SYBR Green DNA, 72 h; series mostly up to 28.7 µM
Procedure, shortened: as §2

[43] = system: ICS; test: as above; conditions: P. falciparum in erythrocytes, SYBR Green DNA, 72 h; series mostly up to 28.7 µM
Procedure, shortened: as §2

[44] = system: JCK; test: as above; conditions: P. falciparum in erythrocytes, SYBR Green DNA, 72 h; series mostly up to 28.7 µM
Procedure, shortened: as §2

[45] = system: N140; test: as above; conditions: P. falciparum in erythrocytes, SYBR Green DNA, 72 h; series mostly up to 28.7 µM
Procedure, shortened: as §2

[46] = system: P93_24; test: as above; conditions: P. falciparum in erythrocytes, SYBR Green DNA, 72 h; series mostly up to 28.7 µM
Procedure, shortened: as §2

[47] = system: P94_40; test: as above; conditions: P. falciparum in erythrocytes, SYBR Green DNA, 72 h; series mostly up to 28.7 µM
Procedure, shortened: as §2

[48] = system: PC49; test: as above; conditions: P. falciparum in erythrocytes, SYBR Green DNA, 72 h; series mostly up to 28.7 µM
Procedure, shortened: as §2

[49] = system: SC27B; test: as above; conditions: P. falciparum in erythrocytes, SYBR Green DNA, 72 h; series mostly up to 28.7 µM
Procedure, shortened: as §2

[50] = system: TAB109; test: as above; conditions: P. falciparum in erythrocytes, SYBR Green DNA, 72 h; series mostly up to 28.7 µM
Procedure, shortened: as §2

[51] = system: TAB113; test: as above; conditions: P. falciparum in erythrocytes, SYBR Green DNA, 72 h; series mostly up to 28.7 µM
Procedure, shortened: as §2

[52] = system: TAB165; test: as above; conditions: P. falciparum in erythrocytes, SYBR Green DNA, 72 h; series mostly up to 28.7 µM
Procedure, shortened: as §2

[53] = system: W2; test: as above; conditions: P. falciparum in erythrocytes, SYBR Green DNA, 72 h; series mostly up to 28.7 µM
Procedure, shortened: as §2

[54] = molecular target: Rap guanine nucleotide exchange factor 4 (Homo sapiens) (UniProt Q8WZA2); test: Confirmatory qHTS for agonist of cAMP-regulated guanine nucleotide exchange factor 4 (EPAC2) (AID 1645884);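 note: nucleotide exchange releases bodipy-GDP from Rap1 and this lowers its fluorescence; % is set by controls: 0 for no effect and ±100 for the full control effect; nearly all actives have a fitted effect of over 65% in size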
[55] = molecular target: Rap guanine nucleotide exchange factor 4 (Homo sapiens) (UniProt Q8WZA2); test: Confirmatory qHTS for antagonist of cAMP-regulated guanine nucleotide exchange factor 4 (EPAC2) (AID 1645885); note: % is set by controls: 0 for no effect and ±100 for the full control effect; nearly all actives have a fitted effect of over 25% in size

Chain of Rap guanine nucleotide exchange factor 3 (Homo sapiens) (O95398 whole entry, looked up): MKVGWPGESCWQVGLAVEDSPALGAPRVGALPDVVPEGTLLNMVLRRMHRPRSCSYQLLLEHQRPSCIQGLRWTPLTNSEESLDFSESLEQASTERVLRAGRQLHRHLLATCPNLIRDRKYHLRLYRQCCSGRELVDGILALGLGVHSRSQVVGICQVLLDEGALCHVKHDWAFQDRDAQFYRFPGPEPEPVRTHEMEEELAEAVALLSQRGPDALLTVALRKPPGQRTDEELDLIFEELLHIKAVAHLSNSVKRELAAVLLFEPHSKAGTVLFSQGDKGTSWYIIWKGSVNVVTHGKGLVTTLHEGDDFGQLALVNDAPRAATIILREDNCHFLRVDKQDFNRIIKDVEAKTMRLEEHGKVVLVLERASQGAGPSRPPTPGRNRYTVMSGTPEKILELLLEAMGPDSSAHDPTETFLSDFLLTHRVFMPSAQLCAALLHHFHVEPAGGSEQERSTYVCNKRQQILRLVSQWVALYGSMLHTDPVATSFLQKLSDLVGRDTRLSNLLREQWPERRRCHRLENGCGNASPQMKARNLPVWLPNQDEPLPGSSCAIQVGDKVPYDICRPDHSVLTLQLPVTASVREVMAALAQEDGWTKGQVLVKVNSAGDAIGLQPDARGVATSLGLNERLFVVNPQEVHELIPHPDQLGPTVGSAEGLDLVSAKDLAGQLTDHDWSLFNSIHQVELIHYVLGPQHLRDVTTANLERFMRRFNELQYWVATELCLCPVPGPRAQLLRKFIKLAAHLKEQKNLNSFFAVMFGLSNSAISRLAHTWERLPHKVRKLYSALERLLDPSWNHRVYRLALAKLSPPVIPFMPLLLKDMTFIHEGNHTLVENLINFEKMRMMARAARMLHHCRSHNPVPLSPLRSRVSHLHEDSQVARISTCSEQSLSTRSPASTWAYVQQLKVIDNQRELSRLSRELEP
Chain of Rap guanine nucleotide exchange factor 4 (Homo sapiens) (Q8WZA2 whole entry, looked up): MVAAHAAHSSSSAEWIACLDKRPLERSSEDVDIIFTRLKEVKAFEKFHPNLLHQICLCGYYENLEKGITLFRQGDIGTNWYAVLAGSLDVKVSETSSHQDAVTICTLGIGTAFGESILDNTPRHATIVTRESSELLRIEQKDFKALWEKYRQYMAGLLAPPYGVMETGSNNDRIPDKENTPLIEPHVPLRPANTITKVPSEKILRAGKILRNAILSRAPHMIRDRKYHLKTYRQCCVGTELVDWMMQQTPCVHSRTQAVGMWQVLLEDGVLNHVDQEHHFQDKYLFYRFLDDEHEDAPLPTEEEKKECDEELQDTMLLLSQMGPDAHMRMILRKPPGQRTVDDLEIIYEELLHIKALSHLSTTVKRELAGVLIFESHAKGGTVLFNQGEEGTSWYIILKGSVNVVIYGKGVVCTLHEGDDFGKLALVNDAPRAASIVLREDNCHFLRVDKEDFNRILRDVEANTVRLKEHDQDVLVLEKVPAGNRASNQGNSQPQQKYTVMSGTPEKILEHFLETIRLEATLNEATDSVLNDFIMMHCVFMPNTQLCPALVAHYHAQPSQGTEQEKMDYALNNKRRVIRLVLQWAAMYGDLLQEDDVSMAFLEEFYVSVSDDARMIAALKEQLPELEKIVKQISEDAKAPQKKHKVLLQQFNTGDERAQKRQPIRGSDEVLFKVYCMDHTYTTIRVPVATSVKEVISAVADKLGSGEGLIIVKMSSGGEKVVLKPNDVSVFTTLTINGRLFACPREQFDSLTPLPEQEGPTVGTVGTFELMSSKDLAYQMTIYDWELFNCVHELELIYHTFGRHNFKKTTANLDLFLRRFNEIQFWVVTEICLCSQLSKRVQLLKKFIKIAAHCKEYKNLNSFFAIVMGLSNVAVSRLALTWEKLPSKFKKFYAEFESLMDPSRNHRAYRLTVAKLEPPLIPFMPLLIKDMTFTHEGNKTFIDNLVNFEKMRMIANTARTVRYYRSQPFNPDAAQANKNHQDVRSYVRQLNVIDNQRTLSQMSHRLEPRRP
Chain of Ubiquitin carboxyl-terminal hydrolase 1 (Homo sapiens) (O94782 whole entry, looked up): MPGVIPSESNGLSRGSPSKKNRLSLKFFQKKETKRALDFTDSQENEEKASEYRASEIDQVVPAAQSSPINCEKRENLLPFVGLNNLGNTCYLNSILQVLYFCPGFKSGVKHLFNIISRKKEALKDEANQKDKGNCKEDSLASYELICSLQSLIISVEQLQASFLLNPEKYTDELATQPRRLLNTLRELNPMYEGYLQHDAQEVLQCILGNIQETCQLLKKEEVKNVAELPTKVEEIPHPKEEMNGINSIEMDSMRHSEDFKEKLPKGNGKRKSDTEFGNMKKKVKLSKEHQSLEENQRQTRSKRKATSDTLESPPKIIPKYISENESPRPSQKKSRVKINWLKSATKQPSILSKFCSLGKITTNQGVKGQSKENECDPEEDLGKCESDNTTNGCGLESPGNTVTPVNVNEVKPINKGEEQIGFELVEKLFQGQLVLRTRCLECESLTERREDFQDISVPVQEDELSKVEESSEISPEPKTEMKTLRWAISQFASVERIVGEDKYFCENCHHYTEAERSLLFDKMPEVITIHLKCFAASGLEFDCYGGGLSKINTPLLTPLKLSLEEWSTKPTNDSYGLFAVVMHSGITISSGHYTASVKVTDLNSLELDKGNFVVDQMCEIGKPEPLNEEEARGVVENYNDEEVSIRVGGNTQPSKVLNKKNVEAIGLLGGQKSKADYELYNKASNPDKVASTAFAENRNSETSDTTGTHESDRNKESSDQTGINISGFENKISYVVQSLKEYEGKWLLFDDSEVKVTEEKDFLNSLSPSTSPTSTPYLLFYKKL
Chain of ATP-dependent 6-phosphofructokinase (Trypanosoma brucei brucei) (O15648 whole entry, looked up): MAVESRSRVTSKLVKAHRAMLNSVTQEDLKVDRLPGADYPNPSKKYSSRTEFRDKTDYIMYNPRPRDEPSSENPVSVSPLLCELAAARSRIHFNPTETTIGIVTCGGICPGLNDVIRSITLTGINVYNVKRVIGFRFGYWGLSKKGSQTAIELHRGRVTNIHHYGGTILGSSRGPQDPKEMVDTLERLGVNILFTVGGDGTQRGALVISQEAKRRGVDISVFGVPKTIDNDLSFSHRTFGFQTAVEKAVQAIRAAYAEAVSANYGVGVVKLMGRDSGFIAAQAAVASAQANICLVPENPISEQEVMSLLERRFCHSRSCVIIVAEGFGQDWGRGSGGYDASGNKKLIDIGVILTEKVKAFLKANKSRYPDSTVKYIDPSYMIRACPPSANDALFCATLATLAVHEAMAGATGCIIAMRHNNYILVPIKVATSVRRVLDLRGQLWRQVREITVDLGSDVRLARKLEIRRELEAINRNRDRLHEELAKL
Chain of Luciferin 4-monooxygenase (Photinus pyralis) (P08659 whole entry, looked up): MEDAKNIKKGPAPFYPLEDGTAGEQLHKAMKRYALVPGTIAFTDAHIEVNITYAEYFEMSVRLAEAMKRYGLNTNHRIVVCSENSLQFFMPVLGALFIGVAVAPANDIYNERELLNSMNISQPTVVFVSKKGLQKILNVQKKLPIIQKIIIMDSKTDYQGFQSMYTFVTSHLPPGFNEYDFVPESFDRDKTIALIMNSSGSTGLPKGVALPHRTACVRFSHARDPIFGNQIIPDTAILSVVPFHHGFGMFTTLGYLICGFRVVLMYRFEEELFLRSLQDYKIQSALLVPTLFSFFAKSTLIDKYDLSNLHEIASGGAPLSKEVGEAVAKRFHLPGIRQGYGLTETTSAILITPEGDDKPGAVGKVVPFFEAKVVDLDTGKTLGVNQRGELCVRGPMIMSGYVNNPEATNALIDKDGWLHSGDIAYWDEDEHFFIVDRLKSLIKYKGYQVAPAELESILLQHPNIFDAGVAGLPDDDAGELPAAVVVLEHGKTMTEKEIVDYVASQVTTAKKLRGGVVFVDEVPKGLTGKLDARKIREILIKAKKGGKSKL

C=C[C@]1(C)C[C@@H](OC(=O)CSCCN(CC)CC)[C@]2(C)C(C)CC[C@]3(CCC(=O)[C@H]32)[C@@H](C)[C@@H]1O (some centres not stated)
active: Potency [11] 10 µM | Potency [12] 11.2 µM | Potency [13] 5.01 µM | Potency [14] 10 µM | Potency [15] 8.91 µM | Potency [16] 7.94 µM | Potency [17] 11.2 µM | Potency [18] 5.01 µM | Potency [19] 7.94 µM | Potency [21] 7.57 µM | Potency [22] 13.5 µM | Potency [23] 10 µM | Potency [24] 8.91 µM | Potency [25] 11.2 µM | Potency [26] 6.31 µM | Potency [27] 7.08 µM | Potency [28] 8.91 µM | Potency [29] 5.62 µM | Potency [31] 8.91 µM | Potency [32] 6.75 µM | Potency [33] 3.55 µM | Potency [34] 6.75 µM | Potency [35] 5.36 µM | Potency [36] 10 µM | Potency [37] 15.1 µM | Potency [38] 13.5 µM | Potency [39] 3.16 µM | Potency [40] 12.6 µM | Potency [42] 6.75 µM | Potency [43] 3.98 µM | Potency [45] 8.91 µM | Potency [46] 5.01 µM | Potency [47] 4.47 µM | Potency [49] 7.94 µM | Potency [50] 3.98 µM | Potency [51] 11.2 µM | Potency [52] 7.08 µM | Potency [53] 2.13 µM
inactive: outcome [1] | Potency [2] | Potency [3] | Potency [4] | Potency [5] | Potency [6] | Potency [7] | Potency [8] | Potency [9] | Potency [10] | Potency [20] | Potency [30] | Potency [41] | Potency [44] | Potency [48]

O=C(COc1cccc(OC(F)F)c1)Nc1ccc(SC(F)F)cc1
inactive: Potency [7] | activation [54] 9.08% [at 17.1 µM, percent relative to cAMP agonist control] | Potency [55] | activity change, negative = inhibition [9] 8.28% [at 30.8 µM]
